In all, about 370,000 compounds went through this assay and about 4,100 (1.1%) were called active. This excerpt belongs to a sample that is enriched for actives. Values without a mark were called inactive.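 Rule for the calls: active = inhibition above the mean over all tested compounds plus 3 SD (cut at about 3.6% in these data); inactive = the rest.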

The test is described as follows: relief of DAX-1 repression of SF-1 activity – cell-based, luminescence, SF-1 (NR5A1), full-length DAX-1, primary screen (AID 652010).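 Note: 0% = DAX-1 cells with DMSO and 100% = cells lacking DAX-1 with DMSO.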 Conditions: HEK293T StAR-luciferase reporter, SF-1/DAX-1 repression relief; at 6.8 µM; stronger effect = higher value. (A reporter such as luciferase makes a cellular process visible.)
`Clc1ccccc1-c1cc(COc2ccc3ccccc3c2)no1`: the inhibition (in general, the drop in the measured response relative to a control, in per cent) is 0.4%. As for `Cc1cc(Br)cn2c(Cc3ccccc3C(F)(F)F)c(-c3ccc(C#N)cc3)nc12`, the figure is -0.14%; as for `C=CCN1C(=O)[C@H](CC(=O)N2CCN(C(=O)OCC)CC2)[C@@]2(C(=O)OCC)CCCC=C12`, -0.21%; as for `CCOC(=O)[C@@]12CCC3=C1N(CCC3)C(=O)[C@H](CC(=O)N1CCN(C(=O)c3ccco3)CC1)C2`, 0.29%. With `O=C(NC(=S)Nc1ccc(Br)cc1F)C1CCCCC1` the figure was 3.34%; with `CN1[C@H](Cc2ccccc2)COc2cccc(N3CCSCC3)c2S1(=O)=O`, -1%; with `COC(=O)C12C=C3CC(c4ccccc4)=C3C(=O)N1Cc1[nH]c3ccccc3c1C2` (stereo not given), 0.17%. Take `CCCN1C(=O)c2[nH]nc(-c3ccccc3)c2C1c1ccccc1` (stereo not given): the inhibition is -1.18%. As to `O=C1NC(Nc2nc3ccccc3s2)(C(F)(F)F)C(=O)N1C1CCCCC1` (stereo not given), the inhibition is -1.98%. As for `CC(NS(=O)(=O)c1ccc(OCC(=O)N2CCCC2)cc1)c1ccccc1` (stereo not given), the figure is 0.22%.

As to `COCCCNC(=O)C[C@H]1C[C@@]2(C(=O)OC)C(=C[C@H](C(C)(C)C)O[C@@H]2C)N(Cc2ccc(Cl)cc2Cl)C1=O`, the inhibition was -0.02%.

Turning to `N#Cc1ccc(OC[C@@H](O)CN2CCC(C(O)(c3ccccc3)c3ccccc3)CC2)c(F)c1`, the inhibition is -0.27%. As for `O=C(O)c1cccc(N=NN2CCCCCC2)c1`, the figure is 6.35% (active); as for `O=C(CN1CCCc2ccccc21)NCc1ccc(F)cc1`, -0.22%; as for `COc1ccc(S(=O)(=O)n2nc(C)c(S(=O)(=O)N3CCOCC3)c2C)cc1`, -0.25%. Regarding `CC(=NCC1CCCO1)c1c(O)[nH]c(=O)[nH]c1=O` (stereo not given), the inhibition was 1.34%. With `O=C(CSc1nnc2n1CCCN2)c1ccccc1` the figure was 0.61%; with `C=CCN1C(=O)[C@@H](CC(=O)NCC2CCCCC2)[C@]2(C(=O)OC)CCCCC=C12`, 0.53%. With `Cn1c(SCC(=O)c2cccs2)nnc1-c1ccco1` the figure was 0.71%; with `COc1cccc(CNC(=O)CNS(=O)(=O)c2ccc3nc(C)sc3c2)c1OC`, -0.3%.

Regarding `O=C(c1cc2sccc2n1Cc1ccc(F)cc1)N1CCc2ccccc21`, the inhibition was -0.14%. With `O=C(CSc1nnc(-c2ccccn2)n1-c1ccc(Cl)cc1)Nc1ccccc1-c1ccccc1` the figure was -0.72%. For the molecule `c1ccc2sc(NN=C3CCCC3)nc2c1`, the inhibition is 4.11% (active).

For the molecule `COc1ccc(C2CC(=O)C=C(NCC3CCCO3)C2)cc1` (stereo not given), the inhibition is -0.07%.

Consider `COc1ccc(/C=C/C(=O)OCC(=O)NC2CCCCCC2)cc1OC`, for which the inhibition is 2.29%.

In the case of `CC(=O)NC1(c2ccc(F)cc2)CCN(C(=O)c2c(F)cccc2F)CC1`, the inhibition is -0.58%.

As for `CCOC(=O)N1CCN(C(=O)c2ccc3nc4cc(Cl)ccc4c(=O)n3c2)CC1`, the inhibition was -1.01%.

With `C#CCCN([C@H](C(=O)OC)C(C)C)S(=O)(=O)c1ccc(F)cc1Br`, the inhibition is -0.77%.

As for `Cc1ccc(NC(=O)c2cnc(SCC(=O)NCC3CCCO3)n(C)c2=O)cc1` (stereo not given), the inhibition is 3.81% (active). Consider `C=CCN1C(=O)[C@@H](CC(=O)N2CCN(C(=O)OCC)CC2)[C@]2(C(=O)OCC)CCCCC/C=C/12`, for which the inhibition was 1.04%. As for `CC(C)CNc1cccc2c1S(=O)(=O)N(Cc1cn(Cc3ccc(Cl)cc3)nn1)Cc1ccccc1O2`, the figure is -0.85%; as for `COC(=O)Cc1nnn2c1[C@H](C)[C@H](c1ccccc1Br)OCC2`, -0.78%. As for `O=S1(=O)c2c(cccc2N2CCCC2)O[C@H](COCc2ccccc2)CN1C1CC1`, the figure is -1.16%. With `O=C(COc1ccc(Br)cc1F)NCC1(N2CCCCC2)CCCCC1` the figure was 0.06%; with `Cc1ccc(NC(=O)c2oc3ccccc3c2C)c([N+](=O)[O-])c1`, 0.06%. On to `COc1ccc(C(CNC(=O)c2cc(S(=O)(=O)Nc3cccc(C)c3)ccc2C)N2CCCC2)cc1` (stereo not given), for which the inhibition was 4.48% (active). For the molecule `Cc1cc(C#N)c(SCC(N)=O)nc1-c1ccc(F)cc1`, the inhibition is 0.32%.

Take `O=C(c1ccccc1)c1ccc(-c2ccccc2C(=O)NC2CCCCN(Cc3ccc(Cl)cc3)C2=O)cc1` (stereo not given): the inhibition is -0.77%. As for `Cc1ccc2nc(-c3ccccc3)c(CC3CCCCC3)n2c1`, the figure is 3.67% (active).

Regarding `O=C(Nc1cccc(Cl)c1)OC1CC2CC1[C@H]1CCCCN1[C@H]2Cc1ccccc1` (stereo not given in full), the inhibition was -0.06%. In the case of `COc1ccccc1CN(C)C(=O)c1cc2ccccc2o1`, the inhibition was -0.34%. Take `Cc1cc(NC(=O)COn2nnc3ccccc32)no1`: the inhibition is 0.82%. As for `O=C(CCl)NC1CCCCN(Cc2cccc(C(F)(F)F)c2)C1=O` (stereo not given), the figure is -3.93%; as for `CC(OC(=O)CCCOc1ccccc1)C(=O)Nc1ccc(Cl)cn1` (stereo not given), 3.13%. As for `COC(=O)c1ccc(CN2C(=O)NC(c3ccccc3)(c3ccccc3)C2=O)o1`, the figure is 0.15%; as for `Clc1ccc2nc(CSc3ccccc3)cn2c1`, 4.45% (active). Turning to `CCOc1ccc(NS(=O)(=O)c2ccc(C(=O)NCC(c3ccccc3OC)N3CCCC3)cc2)cc1` (stereo not given), the inhibition was 1.1%. With `S=C(c1ccc(-c2ccccc2)o1)N1CCCCC1`, the inhibition was 5.8% (active). As for `Cc1ccc(-c2nnc(SCC(=O)Nc3ccc(Oc4ccccc4)cc3)n2Cc2ccco2)cc1`, the figure is -2.13%. As for `COc1ccccc1C(=O)NCCC(=O)NCC(c1ccco1)N1CCCCC1` (stereo not given), the figure is 0.45%. Take `CCCc1cc(C(=O)Nc2ccc(C(=O)OC)cc2)cs1`: the inhibition was 7.38% (active). As for `CCN(C(=O)[C@@H](C1CC1)[C@@H](O)c1ccc2ccccc2c1)c1ccccc1`, the figure is -0.4%. With `CC(C)C(C)NC(=O)COc1ncnc2ccccc12` (stereo not given) the figure was -0.45%; with `CCOc1cc(/C=N/NC(=O)c2ccc(CSc3nncn3C)cc2)ccc1OCC(=O)N1CCOCC1`, 0.55%. As for `COc1ccc(OCc2cc(C(=O)N3CCCC3)no2)c2ccccc12`, the figure is 6.04% (active). For `O=C(NCC1(N2CCCCC2)CCCCC1)c1ccc(NS(=O)(=O)c2ccc(F)cc2)cc1`, the inhibition was 10.6% (active). With `COC(=O)C1CN(CCc2ccccc2)CCS(=O)(=O)N1Cc1ccc(F)cc1` (stereo not given) the figure was -0.43%; with `O=C(O)c1ccc2c(=O)n3c(nc2c1)/C(=C/c1ccc(OC(F)F)cc1OC(F)F)CC3`, 0.3%; with `Cc1sc2nc(SCC(=O)c3ccc(O)c(O)c3)n(Cc3ccco3)c(=O)c2c1C`, -0.17%.

As for `Cc1ccc(NC(=O)CC2C(=O)N(Cc3ccccc3)C(=S)N2NC(=O)c2cccc(F)c2)c(C)c1` (stereo not given), the inhibition was -0.22%.

As to `Cc1ccc(Nc2c(F)c(F)c(F)c(F)c2C(=O)O)c(C)c1`, the inhibition is 0.38%. As for `Cc1cccc(N(CC(=O)Nc2ccc(-c3nc4ccc(C)cc4s3)cc2)S(C)(=O)=O)c1`, the figure is 1.57%; as for `COc1ccc(C2=Nc3cc(C)ccc3OC2)cc1`, 4.81% (active); as for `CCc1ccc(-c2nnn(Cc3nc4ccccc4s3)n2)cc1`, -0.22%. As for `CC(=NNC(N)=O)C1CC2CCC1CC2` (stereo not given), the figure is 1.47%.

With `Cc1cc(C)c(C)c(S(=O)(=O)N2CCN(C(=O)c3ccc4c(=O)n5c(nc4c3)CCC5)CC2)c1C`, the inhibition is 5.04% (active). In the case of `CC(C)CNc1cccc2c1S(=O)(=O)N(Cc1cn(Cc3ccccc3C(F)(F)F)nn1)Cc1ccccc1O2`, the inhibition is 0.13%.

As to `Cc1sc2ncnc(N3CCC(C(=O)Nc4nc5ccc(Cl)cc5s4)CC3)c2c1C`, the inhibition is 4.32% (active). With `C=CCN=C1NC(c2ccccc2)C(C(=O)OC)=C(C)N1Cc1ccc(C(F)(F)F)cc1` (stereo not given) the figure was -0.62%; with `COC(=O)[C@H](C(C)C)N(CCCc1cn(Cc2ccccc2)nn1)S(=O)(=O)c1ccc(F)cc1Br`, -1.67%; with `CCNC(=O)c1cccc(NC(=O)C2CC(=O)N(CCc3ccccc3)C2)c1` (stereo not given), 0.37%. With `COc1cccc2cc(C(C)N(CCCN3CCOCC3)C(=O)Nc3ccc(Cl)cc3)oc12` (stereo not given) the figure was -0.37%; with `Cc1csc(NC(=O)Nc2ccccc2[N+](=O)[O-])n1`, 4.06% (active). Consider `Cc1nc(NC(=O)c2ccc3c(c2)OCCO3)ccc1Br`, for which the inhibition was 12.7% (active). As for `O=C1c2ccccc2C(c2nc3ccccc3[nH]2)N1c1ccccc1` (stereo not given), the figure is -1.53%; as for `O=C(CNS(=O)(=O)c1ccccc1F)N1CCN(c2ccccn2)CC1`, -0.44%; as for `O=S1(=O)c2c(NCc3ccco3)cccc2Oc2ccccc2CN1Cc1cn(Cc2cccc(C(F)(F)F)c2)nn1`, -0.91%.

Take `COc1ccc(-n2c(SCC(=O)Nc3ccc4c(c3)OCCO4)nnc2-c2ccc(Cl)cc2)cc1`: the inhibition was 0.07%.

`C=CCn1c(SCC(=O)NCCCO)nc2sc3c(c2c1=O)CCC3`: the inhibition is 0.03%. As to `Fc1ccc2cnc(-c3ccccc3)cc2c1`, the inhibition was 9.42% (active). As for `CCCC[C@H]1C2CC(OC(=O)NCc3ccccc3)C(C2)[C@H]2CCCCN21` (stereo not given in full), the figure is -0.27%; as for `Cc1c(C(C)c2ccccc2O)[nH]c2ccccc12` (stereo not given), -1.62%. Consider `CCn1c(SCC(C)=O)nc2sc3c(c2c1=O)CCCC3`, for which the inhibition was -0.04%. With `O=C(c1cc(-c2ccccc2O)on1)N1CCCC1` the figure was 6.48% (active).

As for `Nc1ccc2nn(-c3ccc(Cl)cc3)nc2c1`, the inhibition is 4.89% (active). As for `O=C(CSc1nc2ccccc2s1)NN=Cc1ccc(O)cc1O`, the figure is -0.65%; as for `C/C(=N\NC(=O)c1ccc(NS(=O)(=O)c2cccs2)cc1)c1ccc2ccccc2c1`, 0.35%.

Take `COC(=O)c1ccccc1Oc1c(F)c(F)nc(N2CCOCC2)c1F`: the inhibition was 0.02%. With `Cc1ccc(CSc2nnc(SCC(=O)NN=Cc3cc(Br)ccc3F)s2)cc1`, the inhibition was -0.52%. With `CCCC[C@H](C(=O)N(CC)c1ccccc1)[C@@H](O)c1ccc2ccccc2c1` the figure was -1.35%.

The record behind these values is PubChem BioAssay AID652010 (The Scripps Research Institute Molecular Screening Center, 2013).
